Calls of active or inactive are those of the source. Unless noted, no rule for the calls is given here.

The nature of test [1]: HepG2 liver cancer cell viability effects, profiling panel, resazurin fluorescence, 24 h, PK04 Diversity Set (AID 1172). As to conditions: higher = more signal.
Test [2] is described as follows: basal S. cerevisiae growth modulation, no modifier, primary screen, OD600, strain BY4716, 24 h, basal condition (AID 1173). The note with it: OD600, 24 h, higher = more signal, called active from +8 up or from −8 down.
Test [3] can be described thus: MM1S myeloma cell viability, profiling panel, resazurin fluorescence, basal, 24 h, PK04 Diversity Set (AID 1174).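 Also: MM1S multiple myeloma cell line.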 The note with it: higher = more signal, called active from +8 up or from −8 down.
Test [4] deals with Dihydroorotate dehydrogenase (quinone), mitochondrial (Plasmodium falciparum (isolate 3D7)) (UniProt Q08210). The experiment in a line: PfDHODH enzyme inhibitors, primary screen, biochemical, C-terminal His tag, absorbance 600 nm (AID 1175).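 Also: recombinant parasite enzyme with a five histidine tag at its C terminus.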 The note with it: DCIP absorbance 600 nm, higher = more signal, called active from +8 up or from −8 down.
Chain of Dihydroorotate dehydrogenase (quinone), mitochondrial (Plasmodium falciparum (isolate 3D7)) (Q08210 whole entry, looked up): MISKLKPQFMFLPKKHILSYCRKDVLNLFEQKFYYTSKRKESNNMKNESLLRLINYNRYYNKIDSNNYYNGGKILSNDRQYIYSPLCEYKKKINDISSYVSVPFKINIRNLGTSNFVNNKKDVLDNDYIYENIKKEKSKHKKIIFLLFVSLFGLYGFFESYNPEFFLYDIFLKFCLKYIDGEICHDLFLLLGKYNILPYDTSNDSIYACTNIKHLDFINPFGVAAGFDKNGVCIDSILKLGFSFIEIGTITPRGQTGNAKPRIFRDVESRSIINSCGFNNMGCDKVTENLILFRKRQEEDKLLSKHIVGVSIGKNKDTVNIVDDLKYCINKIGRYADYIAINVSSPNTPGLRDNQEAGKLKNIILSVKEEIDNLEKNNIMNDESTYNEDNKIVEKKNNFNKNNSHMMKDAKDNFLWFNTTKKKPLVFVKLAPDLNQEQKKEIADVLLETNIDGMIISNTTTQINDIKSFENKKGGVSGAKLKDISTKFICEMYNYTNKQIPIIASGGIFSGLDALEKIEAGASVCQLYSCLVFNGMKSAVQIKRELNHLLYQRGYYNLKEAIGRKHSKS
A short description of test [5]: P. aeruginosa biofilm formation inhibitors, primary screen, strain PAO1, LB-PBS medium, absorbance 600 nm (AID 1176). The note with it: P. aeruginosa PAO1 growth/biofilm, A600, 12 h; higher = more signal.
A short description of test [6]: S. cerevisiae RM11-1a growth modifiers, primary screen, strain RM11-1a, OD600, basal, 24 h (AID 1177).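 Also: cultures grown under basal conditions with no added stressor.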 The note with it: OD600, 24 h, higher = more signal, called active from +8 up or from −8 down.
Test [7] in a line: E. coli acrAB mutant growth effects, primary screen, E. coli filamentation inducers, strain DRC39, OD650, 24 h (AID 1178).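 Also: growth measured as culture turbidity by optical density at 650 nm.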 The note with it: higher = more signal, called active from +8 up or from −8 down.
Test [8] in a line: E. coli acrAB mutant growth effects, primary screen, E. coli filamentation inducers, strain DRC39, OD650, 48 h (AID 1179).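 Also: screen aims at cell division blockers that make cells filament.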 As to conditions: E. coli DRC39 delta-acrAB growth, higher = more signal, called active from +8 up or from −8 down.
The nature of test [9]: RPMI8226 myeloma cell viability, profiling panel, resazurin fluorescence, basal, 24 h, PK04 Diversity Set (AID 1180).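 Also: RPMI8826 multiple myeloma cell line at 5000 cells per well.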 The note with it: higher = more signal.
Test [10] addresses E3 ubiquitin-protein ligase XIAP (Homo sapiens) (UniProt P98170). Kind of test: XIAP binders, primary screen, biophysical, small-molecule microarray, fluorescence 635 nm (AID 1181).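 Also: score merges 667 nm emission and signal to noise over triplicate slides.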 As to conditions: small-molecule microarray binding, higher = more signal.
In test [11] the test system is XIP peptide (Xip251-270) binding. Kind of test: small-molecule binders of XIP peptide, primary screen, biochemical, small-molecule microarray, fluorescence 635/667 nm, 0.1 µg/mL protein (AID 1182). The note with it: fluorescent protein binding, 635 nm, higher = more signal, called active from +8 up or from −8 down.
In test [12] the test system is XIP peptide (Xip251-270). The experiment in a line: small-molecule binders of XIP peptide, primary screen, biochemical, small-molecule microarray, fluorescence 635/667 nm, 0.5 µg/mL protein (AID 1183). As to conditions: small-molecule microarray binding, fluorescence 635 nm; higher = more signal.
Test [13] can be described thus: Plasmodium falciparum growth inhibition, primary screen, strain 3D7, DAPI fluorescence, 100 nL (AID 1184).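 Also: parasites grown inside human red blood cells in medium with human serum.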 The note with it: P. falciparum 3D7 growth, 3 d, higher = more signal.
The target in test [14] is Homeobox protein Hox-A13 (Mus musculus) (UniProt Q62424). Kind of test: inhibitors of HoxA13-DNA binding, primary screen, biochemical, fluorescence polarization, labeled oligonucleotide (AID 1185). As to conditions: 15 min, higher = more signal, called active from +8 up or from −8 down.
Chain of Homeobox protein Hox-A13 (Mus musculus) (Q62424 whole entry, looked up): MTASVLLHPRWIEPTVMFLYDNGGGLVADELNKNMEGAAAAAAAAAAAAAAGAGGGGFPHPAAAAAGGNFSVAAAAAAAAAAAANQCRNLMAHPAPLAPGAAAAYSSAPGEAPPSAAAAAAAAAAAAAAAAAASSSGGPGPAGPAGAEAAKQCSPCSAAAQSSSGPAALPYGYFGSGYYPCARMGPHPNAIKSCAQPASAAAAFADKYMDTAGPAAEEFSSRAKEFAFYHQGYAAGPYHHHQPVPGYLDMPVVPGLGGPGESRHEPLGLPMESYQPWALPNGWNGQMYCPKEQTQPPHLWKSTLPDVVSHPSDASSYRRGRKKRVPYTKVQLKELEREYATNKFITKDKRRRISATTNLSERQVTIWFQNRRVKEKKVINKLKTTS
A short description of test [15]: inhibitors of hydroxyurea-induced Chk1 phosphorylation, primary screen, imaging, HeLa, phospho-Chk1 antibody, percent positive cells (AID 1186). The note with it: hydroxyurea-induced phospho-Chk1 immunofluorescence imaging, higher = more signal.
A short description of test [16]: inhibitors of hydroxyurea-induced Chk1 phosphorylation, primary screen, imaging, HeLa, phospho-Chk1 nuclear intensity (AID 1187). The note with it: hydroxyurea-induced phospho-Chk1 immunofluorescence imaging, higher = more signal.

Chain of E3 ubiquitin-protein ligase XIAP (Homo sapiens) (P98170 whole entry, looked up): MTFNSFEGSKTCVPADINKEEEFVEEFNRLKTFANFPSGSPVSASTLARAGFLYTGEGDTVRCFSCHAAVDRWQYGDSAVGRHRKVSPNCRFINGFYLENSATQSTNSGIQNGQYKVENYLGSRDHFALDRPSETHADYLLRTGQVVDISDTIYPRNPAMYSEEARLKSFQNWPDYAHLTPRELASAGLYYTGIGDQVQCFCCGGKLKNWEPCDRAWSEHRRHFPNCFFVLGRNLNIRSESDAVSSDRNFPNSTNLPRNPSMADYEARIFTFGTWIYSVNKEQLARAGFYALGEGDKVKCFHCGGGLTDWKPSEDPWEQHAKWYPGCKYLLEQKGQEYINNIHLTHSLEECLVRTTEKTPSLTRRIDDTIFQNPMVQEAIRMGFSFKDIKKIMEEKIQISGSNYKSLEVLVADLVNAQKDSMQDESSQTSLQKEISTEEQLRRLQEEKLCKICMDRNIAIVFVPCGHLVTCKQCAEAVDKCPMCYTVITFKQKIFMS

As to `C=CCNC(=O)[C@H]1[C@@H]2C(=O)O[C@@H](c3ccccc3)[C@@H](c3ccccc3)N2[C@@H](c2ccccc2OCCO)[C@]12C(=O)N(C(=O)OCCOC)c1ccc(C#CC3(O)CCCCCC3)cc12`, the z-score in [1] is -0.536; in test [2], -0.0911 (inactive); in test [3] it was -3.39 (inactive); in test [5], 2.42 (inactive); in [6], 0.0382 (inactive); in test [7], 0.0979 (inactive). The z-score in [8] was 0.975 (inactive); in test [9] it was -4.17; in [13] it was -2.15; in [14], -0.807 (inactive); in test [15], -0.485 (inactive); in test [16], -0.428 (inactive). For the same compound, the composite z-score is -1.12 (inactive) in test [4], -0.259 in [10], 0.892 (inactive) in test [11] and 0.712 in [12].

For the compound `C=CC[C@@H](OC(=O)Nc1ccc(OC)cc1)c1ccc(O)c(F)c1`, the z-score in test [1] is -1.33; in [2], -16.3 (active); in [3], -1.32 (inactive); in test [5], 0.79 (inactive); in test [6], -22 (active); in [7] it was 0.924 (inactive). In addition, the z-score in [8] is 0.41 (inactive); in test [9], -0.895; in test [13], 0.765; in [14] it was -3.65 (inactive); in test [15] it was 0.0919 (inactive); in test [16] it was 0.0113 (inactive). Also, the composite z-score in test [4] is -2.55 (inactive); in test [10] it was -0.0441; in [11] it was 1.29 (inactive); in test [12], -1.1.

As to `CC[C@@H]1C=C(C(=O)O)[C@H](c2ccc(C#N)cc2)N1S(=O)(=O)c1ccc(C)cc1`, the z-score was -0.835 in test [1]; 0.965 (inactive) in test [2]; -0.933 (inactive) in test [3]; -0.0601 (inactive) in test [5]; -0.242 (inactive) in test [6]; -0.266 (inactive) in test [7]. The z-score in test [8] is -0.0211 (inactive); in test [9], -1.21; in [13], 1.91; in test [14] it was -4.62 (inactive); in [15], 0.208 (inactive); in test [16], -0.0106 (inactive). Besides, the composite z-score in [4] is -1.93 (inactive); in [10], 0.0153; in test [11], 0.377 (inactive); in test [12], -0.172.

For the compound `CC(C)N1C(=O)c2ccccc2[C@@H](C(=O)NCCN2CCOCC2)[C@@H]1c1ccc(CO)cc1`, the z-score is -0.229 in test [1]; 0.525 (inactive) in test [2]; -0.401 (inactive) in test [3]; 0.429 (inactive) in [5]; 0.985 (inactive) in test [6]; 0.0059 (inactive) in test [7]. The z-score in [8] is -0.434 (inactive); in [9], -0.0956; in test [13], -0.22; in test [14], -4.17 (inactive); in test [15] it was -0.0809 (inactive); in test [16], -0.264 (inactive). The composite z-score in test [4] was 0.184 (inactive); in [10] it was -0.465; in test [11], 0.122 (inactive); in test [12], 0.0961.

`C=C[C@@H](CO)N(Cc1ccc(OC)cc1)S(=O)(=O)c1ccc(Br)cc1`: the z-score in [1] is 1.04; in [2] it was -5.71 (inactive); in test [3] it was -0.495 (inactive); in test [5] it was -0.152 (inactive); in test [6] it was -1.99 (inactive); in [7], 1.66 (inactive). For the same compound, the z-score in test [8] is 1.88 (inactive); in test [9], -0.455; in test [13] it was -0.0153; in test [14], -3.98 (inactive); in test [15], -0.289 (inactive); in test [16], -0.157 (inactive). For the same compound, the composite z-score in test [4] was -2.32 (inactive); in [10] it was -0.434; in [11] it was -0.798 (inactive); in [12], -0.315.

Consider `NC(=O)NCC#Cc1ccc2c(c1)[C@]1(C(=O)N2)[C@H](c2ccccc2OCCO)N2[C@H](c3ccccc3)[C@H](c3ccccc3)OC(=O)[C@H]2[C@@H]1C(=O)O`, for which the z-score in test [1] was 1.87; in test [2], -0.462 (inactive); in test [3], 0.877 (inactive); in test [5] it was -0.0199 (inactive); in [6] it was -0.246 (inactive); in test [7] it was 0.614 (inactive). Further, the z-score in test [8] was -0.727 (inactive); in test [9] it was 0.327; in [13], -0.373; in test [14] it was -7.04 (inactive); in test [15], 0.109 (inactive); in [16], 0.239 (inactive). The composite z-score is -1.96 (inactive) in test [4], -0.287 in test [10], 0.654 (inactive) in test [11] and 0.418 in test [12].

Take `COCCOC(=O)N1C(=O)[C@@]2(c3ccccc31)[C@H](c1ccc(O)cc1)N1[C@H](c3ccccc3)[C@H](c3ccccc3)OC(=O)[C@H]1[C@@H]2C(=O)N1CCN(c2ncccn2)CC1`: the z-score was 0.0716 in [1]; 0.353 (inactive) in test [2]; -0.183 (inactive) in test [3]; 2.33 (inactive) in [5]; -0.451 (inactive) in [6]; -0.838 (inactive) in [7]. Moreover, the z-score in test [8] is -0.935 (inactive); in [9] it was -0.0522; in test [13], -1.16; in [14], -2.14 (inactive); in test [15] it was 0.0666 (inactive); in test [16], 0.651 (inactive). Also, the composite z-score in test [4] is -0.18 (inactive); in [10] it was 0.147; in test [11] it was 1.84 (inactive); in test [12], 0.787.

For the compound `Cc1ccc(C(C)CC(O)C2C=CC3C(=O)N(c4ccccc4)C(=O)C3N2Nc2ccccc2)o1` (centres undefined), the z-score in test [1] was -1.38; in [2] it was -2.27 (inactive); in test [3], -1.01 (inactive); in test [5], 0.574 (inactive); in test [6], 0.184 (inactive); in test [7], 0.1 (inactive). Besides, the z-score is -0.681 (inactive) in test [8]; -0.738 in test [9]; -0.54 in test [13]; -1.12 (inactive) in [14]; -0.179 (inactive) in test [15]; -0.508 (inactive) in [16]. The composite z-score in test [4] is -0.478 (inactive); in test [10], 0.254; in test [11], 0.0436 (inactive); in test [12], 0.518.

Regarding `CCCCCN1CC=CC23O[C@@H]4/C=C\CCC(C)OC(=O)C4[C@H]2C(=O)N(C(CO)C(C)C)[C@@H]3C1=O` (some centres undefined), the z-score in [1] was 0.713; in [2] it was -0.82 (inactive); in test [3], -0.502 (inactive); in test [5], 0.193 (inactive); in test [6], -0.116 (inactive); in test [7], 0.451 (inactive). Also, the z-score is 0.236 (inactive) in [8]; 1.41 in test [9]; -1.07 in test [13]; -5.72 (inactive) in test [14]; -0.584 (inactive) in [15]; -0.113 (inactive) in test [16]. Besides, the composite z-score in [4] was -1.74 (inactive); in test [10], 0.0627; in test [11], 0.733 (inactive); in [12], 0.761.
